Experimental data published in ChEMBL document CHEMBL4513149, “CO-ADD screening of MMV (CH) - MMV compounds” (2021).
Measured potencies and affinities stand elsewhere.

Legend:
Klebsiella pneumoniae = details: Concentration 20 uM; ASSAY_TEST Inhibition of Bacterial Growth; detection method Absorption (OD600); MEDIA CAMHB; plate type 384well; NBS; CORNING #3640; time 18 hr
Candida albicans = details: 20 µM
Cryptococcus neoformans = details: Concentration 20 uM; ASSAY_TEST Inhibition of Fungal Growth; detection method Resazurin; Absorption (OD600-OD570); plate type 384well; NBS; CORNING #3640

SMILES	Inhibition (Klebsiella pneumoniae)	Inhibition (Candida albicans)	Inhibition (Cryptococcus neoformans)
CCCCc1ccc(C(=O)Nc2nccc3ccccc23)nc1	7.3%	6.07%	-8.5%
CC(C)(C)OC(=O)N1CCN(c2nccc(-c3ccc(-c4ccc(Cl)cc4)s3)n2)CC1	5%	3.84%	-6.76%
COC(=O)c1ccc(F)cc1NS(=O)(=O)c1cccc(-c2cnn(Cc3ccccc3)c2)c1	14.02%	6.83%	12.85%
COc1cc2ncnc(NC3CCN(Cc4ccccc4)CC3)c2cc1OC	10.11%	2.88%	4.42%
COc1ccc(C2(C(=O)Nc3ccc(Br)cc3)CCCC2)cc1	17.05%	4.64%	-2.31%
c1ccc(Oc2ccc(-c3cc(C4CCOCC4)[nH]n3)cc2)cc1	16.38%	7.75%	0.97%
O=C(NC1CC1)c1ccc(N2CCOc3ccc(Cl)cc32)s1	15.81%	6.64%	31.76%
COc1ccccc1OCCCCn1c(C2CC2)nc2ccccc21	10.24%	1.96%	-4.4%
O=C(Cn1ccnc1[N+](=O)[O-])NCc1ccccc1 [BENZNIDAZOLE]	18.48%	2.82%	-2.09%
Cc1ccc(C(=O)Nc2ccc(S(=O)(=O)O)c3cc(S(=O)(=O)O)cc(S(=O)(=O)O)c23)cc1NC(=O)c1cccc(NC(=O)Nc2cccc(C(=O)Nc3cc(C(=O)Nc4ccc(S(=O)(=O)O)c5cc(S(=O)(=O)O)cc(S(=O)(=O)O)c45)ccc3C)c2)c1 [SURAMIN]	17.11%	39.2%	2.45%
CC(C(=O)N1CCCC1)N1CCN(S(=O)(=O)c2ccc(C(C)(C)C)cc2)CC1 (stereo not drawn)	0.26%	2.42%	-10.06%
COc1cc(C2=NCCN2)ccc1-n1cc(-c2cccc(C3=NCCN3)c2)nn1.O=CO.O=CO	8.01%	2.32%	7.56%
CC1(COc2ccc(N3CCC(Oc4ccc(OC(F)(F)F)cc4)CC3)cc2)Cn2cc([N+](=O)[O-])nc2O1 (stereo not drawn)	19.71%	20.4%	-2.75%
CCc1nc2ccc(C(=O)NCc3ccc4c(c3)OCO4)cn2c1N(C)Cc1cccs1	5.86%	3.04%	-6.4%
CCOc1ccc(-c2nc(NC(=O)CS(=O)(=O)c3ccccc3)sc2C)cc1	8.83%	3.16%	-9.26%
COc1ccc(CN2CCOc3ccc(C(C)(O)CN(C)C)cc3C2)cc1C (stereo not drawn)	16.19%	4.72%	-11.35%
c1ccc(-c2[nH]c3ccccc3c2C(c2ccccn2)N2CCCC2)cc1 (stereo not drawn)	11.72%	1.35%	-10.11%
CCCCN(CCCC)c1c(C#N)cc(S(=O)(=O)Nc2ccccc2)cc1C#N	5.16%	3.66%	-9.03%
COc1nc2ccc(Br)cc2cc1[C@@H](c1ccccc1)[C@@](O)(CCN(C)C)c1cccc2ccccc12.O=C(O)C(F)(F)F	17.53%	4.38%	56.58%
Cc1nn(C)cc1C(C)Nc1nncc(-c2ccc(C(F)(F)F)cc2)n1 (stereo not drawn)	3.18%	3.9%	-5.79%
Cc1cc(O)nc(-n2nc(C)cc2C)n1	12%	69.6%	-1.19%
CC(=O)N1CCc2cc3nc(C)cc(C)c3cc21	14.03%	4.19%	-7.03%

SMILES	Inhibition (Klebsiella pneumoniae)	Inhibition (Candida albicans)	Inhibition (Cryptococcus neoformans)
O=C(NC1=NCCS1)c1sc2cc(F)ccc2c1Cl	1.67%	8.69%	-16.39%
Cc1nnc(NC(=O)c2cn(-c3ccccc3)nc2-c2ccccc2C)o1	13%	4.27%	-7.03%
COc1ccc(-c2cc(NC(=O)c3ccc(F)cc3Cl)ccc2OC)cc1	14.44%	5.2%	8.48%
CS(=O)(=O)c1ccccc1C(=O)N(Cc1ccccc1)c1ccccc1	9.63%	3.84%	-8.51%
Cc1nnc(NCc2cccc(Cl)c2)c2ccccc12	13.85%	3.34%	-11.95%
CC(C)n1ncc2c(C(=O)NCC(c3cccs3)N3CCOCC3)cc(-c3ccccc3)nc21 (stereo not drawn)	8.44%	4.59%	-15.65%
O=[N+]([O-])c1cn2c(n1)OC[C@@H](OCc1ccc(OC(F)(F)F)cc1)C2 [PRETOMANID]	14.31%	4.06%	-5.11%
COc1cccc(CC(=O)N2CCC(n3c(C)nc4ccc(F)cc43)CC2)c1	12.2%	3.01%	-4.62%
Cc1cc(Nc2ccncc2)n2nc(C)c(-c3ccccc3Cl)c2n1	15.32%	1.91%	-9.03%
N#Cc1nc(-c2ccccc2)oc1S(=O)(=O)c1ccc(Cl)cc1	-0.86%	3.69%	-7.91%
Cc1ccc(NC(=O)c2cc(S(=O)(=O)NC(C)(C)C)ccc2C)nc1	13.76%	1.54%	-5.42%
O=C(NCCN1CCCC1)c1cc(NCCCCN2CCC(F)(F)CC2)nc2ccc(Cl)cc12	15.7%	2.73%	24.05%
Brc1c(-c2ccc3c(c2)OCO3)nc2ncccn12	12.72%	3.56%	-13.08%
CS(=O)(=O)N1CCC(CCn2nc(Cc3cccc4ccccc34)c3c(N)ncnc32)CC1	2.11%	3.38%	-7.27%
OCc1ccc(-c2cncc(Nc3cccc(Cl)c3)c2)cc1	12.75%	4.13%	-14.16%
CCOC(=O)c1noc(N)c1-c1ccccc1	13.91%	3.66%	-9.75%
Cc1[nH]c2cc(F)cc(F)c2c(=O)c1-c1ccc(Oc2ccc(OC(F)(F)F)cc2)cc1	5.11%	3.94%	-10.28%
O=C(Nc1cccc(-c2ccc(NCCCN3CCCC3)nc2)c1)c1ccccc1	8.2%	3.22%	16.14%
COC(=O)c1c(NC(=O)c2cc3ccccc3oc2=O)sc2c1CCN(Cc1ccccc1)C2	12.75%	2.23%	-2.1%
COc1cc(NC(=O)Cc2nn(C)c(=O)c3ccccc23)ccc1Cl	12.64%	6.72%	-0.85%
CCc1nc2ccccc2n1CC(O)COc1cc(C)ccc1Cl (stereo not drawn)	3.05%	1.23%	-20.36%
CC[C@H](CO)NCCN[C@H](CC)CO.Cl.Cl	9.73%	3.25%	1.15%

SMILES	Inhibition (Klebsiella pneumoniae)	Inhibition (Candida albicans)	Inhibition (Cryptococcus neoformans)
O=C(c1ccc(NCCO)cc1)C1C[C@H]1c1ccc(Cl)cc1 (stereo partly drawn)	5.98%	6.88%	2.16%
C[C@H](C(N)=O)N1CCCC[C@H]1c1ccc(OCc2cccc(F)c2)cc1	11.66%	2.64%	-9.53%
Cl.NCCCC(N)(C(=O)O)C(F)F.O (stereo not drawn) [EFLORNITHINE HYDROCHLORIDE]	11.19%	2.7%	-9.22%
COc1cccc(NC(=O)c2c(NC(=O)c3cccnc3)sc3c2CCC3)c1	13.46%	9.13%	-5.87%
CC(C)(C)n1nc(Cc2ccc(F)c(Cl)c2)c2c(N)ncnc21	9.52%	4.75%	-6.05%
COc1cccc(OCC(=O)c2ccc(Br)cc2)c1	-4.37%	4.44%	-12.88%
N#Cc1ccc(-c2cnc(N)c(-c3ccc(C(N)=O)cc3)n2)cc1	16.03%	4.25%	-3.91%
COc1cc(CN2CCC3(C=Cc4ccccc43)CC2)cc2c1OCO2	-1.15%	-0.19%	-8.59%
Cc1cnc(N2CCN[C@@H](Cc3ccccc3)C2)nc1Oc1ccc(-n2ccnc2)cc1.Cl	8.14%	2.69%	-5.74%
CCc1ccccc1-n1c(C)cn2c3c(=O)n(C(C(=O)OC)C(C)C)c(=O)n(C)c3nc12 (stereo not drawn)	8.42%	0.33%	-8.91%
CN1CCCC1CCO[C@](C)(c1ccccc1)c1ccc(Cl)cc1.O=C(O)/C=C/C(=O)O (stereo partly drawn)	21.77%	1.54%	-7.21%
COc1ccccc1C(C)NCC(=O)Nc1cc(C(F)(F)F)ccc1Cl (stereo not drawn)	14.48%	1.66%	-4.09%
O=C(NC1CC1)c1ccc(CSCc2ccccc2Cl)o1	1.21%	7.77%	-0.4%
CCCS(=O)(=O)N1CCC(CO)(Cc2ccccc2C(F)(F)F)CC1	9.23%	3.76%	-2.93%
C[C@]1(O)C[C@@H](c2nc(-c3ccc4ccc(-c5ccccc5)nc4c3)c3c(N)nccn32)C1 [LINSITINIB]	12.51%	8.51%	-8.41%
CCCn1nnc(NC(=O)COc2ccc(C3CCCCC3)cc2)n1	4.73%	21.8%	-8.36%
COc1cc(-c2cc(-c3ccc(S(C)(=O)=O)cc3)cnc2N)ccc1O	7.56%	3.91%	-7.2%
COc1cccn2c(C(=O)N3CCCCC3)c(C(F)(F)F)nc12	7.08%	1.9%	-6.15%
CNC(=O)c1nn(C)c2c1C(C)(C)Cc1cnc(Nc3ccc(N4CCN(C)CC4)cc3)nc1-2 [MILCICLIB]	-10.97%	4.83%	-4.76%
Clc1ccc(-n2cc(COc3ccnc4ccccc34)nn2)cc1	12.62%	3.14%	-4.84%
CCN(CC)CCCCCCNc1cc(OC)cc2c(C)ccnc12.Cc1ccc(S(=O)(=O)O)cc1	14.1%	2.19%	2.4%
COc1ccc(N(CCc2cccc(C)n2)C(=O)C2CCCCC2)cc1	6.26%	-0.29%	-4.98%
